Sampled rows, rich in hits. Any-hit rate of the full collection: about 3.9%.
BoNT-A LC inh2: blocks Botulinum neurotoxin A light chain protease; actives 0.17% (n = 360,000); AID 588499; multiplex microsphere protease substrate cleavage, flow cytometry; inhibition, % at 10 µM
Anthrax LF prot: anthrax lethal factor protease inhibition; multiplex microsphere protease cleavage assay, LF; P15917; actives 0.12% (n = 360,000); inhibition, % at 10 µM
Target sequence (P15917 whole entry, looked up): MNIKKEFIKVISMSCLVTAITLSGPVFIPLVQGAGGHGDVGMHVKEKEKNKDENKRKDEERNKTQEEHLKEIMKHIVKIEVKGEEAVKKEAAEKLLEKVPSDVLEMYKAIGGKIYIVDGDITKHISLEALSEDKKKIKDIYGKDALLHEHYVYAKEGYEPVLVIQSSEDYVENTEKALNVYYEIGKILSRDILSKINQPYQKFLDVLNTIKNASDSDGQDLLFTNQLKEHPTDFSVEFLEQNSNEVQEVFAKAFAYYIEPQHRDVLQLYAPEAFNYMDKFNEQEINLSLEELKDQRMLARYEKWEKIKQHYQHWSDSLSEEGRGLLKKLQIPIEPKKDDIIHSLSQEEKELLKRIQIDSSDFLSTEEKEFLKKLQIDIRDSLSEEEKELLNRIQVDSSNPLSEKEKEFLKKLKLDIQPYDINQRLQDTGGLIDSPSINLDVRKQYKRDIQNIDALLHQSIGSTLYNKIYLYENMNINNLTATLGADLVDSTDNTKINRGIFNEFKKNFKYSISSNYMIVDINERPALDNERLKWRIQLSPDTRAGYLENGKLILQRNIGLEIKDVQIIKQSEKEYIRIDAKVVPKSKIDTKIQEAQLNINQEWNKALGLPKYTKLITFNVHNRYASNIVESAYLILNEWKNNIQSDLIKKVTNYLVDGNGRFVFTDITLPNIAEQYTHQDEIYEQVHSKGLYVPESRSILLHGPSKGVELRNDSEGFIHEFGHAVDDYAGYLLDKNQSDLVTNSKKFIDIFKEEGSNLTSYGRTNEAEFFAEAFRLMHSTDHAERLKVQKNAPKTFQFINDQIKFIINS
BoNT-F LC inh: blocks Botulinum neurotoxin F light chain protease | Multiplex microsphere protease cleavage assay, flow cytometry | actives 0.22% (n = 360,000) | AID 588497 | inhibition, % at 10 µM; in the data active means inhibition above about 35%, passing the limit was not always enough; inconclusive means no clear call, values can overlap the other calls
3CLpro inhibitor: SARS-CoV 3CLpro protease inhibition; recombinant SARS-CoV 3CLpro, quenched FRET peptide cleavage; inhibition, % at 6 µM; actives 0.14% (n = 290,000); AID 1706; in the data active means inhibition above about 12%
VHR inh abs: DUSP3 (human) phosphatase inhibition; P51452; recombinant VHR phosphatase, pNPP absorbance; inhibition, % at 13.3 µM; actives 0.52% (n = 290,000); in the data active means inhibition above about 50%
Bead autofluor: flagged as autofluorescent in microsphere protease counterscreen | compound autofluorescence counterscreen, microsphere flow cytometry; hits give high values | fluorescence intensity (concentration not given with the values) | actives 3.1% (n = 360,000) | AID 624483; in the data active means fluorescence intensity above about 16000; inconclusive means no clear call, values can overlap the other calls
BoNT-A LC CP1: BoNT/A light chain protease inhibition; shares compounds with BoNT-F LC inh; multiplex microsphere protease assay, flow cytometry; inhibition, % at 10 µM; actives 3% (n = 720); in the data active means inhibition above about 32%
BoNT-F LC CP1: inhibitors of Botulinum neurotoxin F light chain protease; shares compounds with BoNT-F LC inh; multiplex microsphere protease cleavage assay, flow cytometry; inhibition, % at 10 µM; 720 tested, under 10 active; AID 602140; call rule not given here
LF protease CP1: Bacillus anthracis lethal factor protease inhibition; shares compounds with BoNT-F LC inh; multiplex microsphere protease cleavage assay, LF; inhibition, % at 10 µM; 720 tested, under 10 active; AID 602142; call rule not given here
Of the large screens only hits and unclear results are named; the others gave an inactive call (follow-up assays come after a bar, where shown). Unless noted, no stated cut-off is given here; in the data, active means inhibition above about 30%; inconclusive means no clear call, values can overlap the other calls; inactive means below that.

CC(CN1CCOCC1)C(=O)c1ccccc1 (configuration not stated)	none | BoNT-A LC CP1 inactive | BoNT-F LC CP1 inactive | LF protease CP1 inactive
COc1cccc(NC(=O)CN(C)C(=O)CCC(=O)c2cc(C)sc2C)c1	BoNT-A LC inh2 67.7, BoNT-F LC inh inconclusive (no result: 3CLpro inhibitor, VHR inh abs) | BoNT-A LC CP1 inactive | BoNT-F LC CP1 inactive | LF protease CP1 inactive
CCN1C(=O)C(=O)N(CC(=O)NC(C)CCc2ccccc2)C1=O (configuration not stated)	none (no result: 3CLpro inhibitor, VHR inh abs)
CCc1ccc(-c2cc(C(F)(F)F)n3nc(C(=O)Nc4c(C)nn(Cc5ccc(F)cc5)c4C)cc3n2)s1	BoNT-A LC inh2 32.7 | BoNT-A LC CP1 inactive | BoNT-F LC CP1 inactive | LF protease CP1 inactive
Cc1ccc(S(=O)(=O)N2[C@@H](c3cccc(Cl)c3)C(C(=O)OC(C)(C)C)=CC[C@H]2c2ccc(C(C)C)cc2)cc1	none (no result: 3CLpro inhibitor, VHR inh abs)
O=C(c1cccc(S(=O)(=O)N2CCCC2)c1)N1CCN(Cc2ccccc2)CC1	none (no result: 3CLpro inhibitor, VHR inh abs)
Cc1cccc(C)c1NC(=O)C1CC(=O)N(C(C)C)C1 (configuration not stated)	BoNT-F LC inh 35.0 | BoNT-A LC CP1 inactive | BoNT-F LC CP1 inactive | LF protease CP1 inactive
CN(Cc1nc2ccccc2n1C)c1ccccc1	none (no result: BoNT-A LC inh2, Anthrax LF prot, BoNT-F LC inh, Bead autofluor)
COc1cc(OC)cc(C(=O)NCCn2ccc3ccccc32)c1	none | BoNT-A LC CP1 inactive | BoNT-F LC CP1 inactive | LF protease CP1 inactive
Cc1ccc(OCC2Cn3c(nc4c3c(=O)[nH]c(=O)n4C)O2)cc1C (configuration not stated)	Anthrax LF prot 31 | BoNT-A LC CP1 inactive | BoNT-F LC CP1 inactive | LF protease CP1 inactive
CCOc1ccccc1Nc1nc(-c2sc(C)nc2C)cs1	BoNT-F LC inh 41 | BoNT-A LC CP1 inactive | BoNT-F LC CP1 inactive | LF protease CP1 inactive
Cc1noc(C)c1COC(=O)c1cc2c(C)nn(-c3ccc(F)cc3)c2s1	none (no result: 3CLpro inhibitor)
N/C(=N/OC(=O)c1ccccc1Cl)c1nonc1N	none
COc1ccc(-c2ccc(SCC(=O)N3CCOCC3)nn2)cc1OC	none
Nc1nc(-c2ccco2)c(-c2ccco2)s1	none
COc1ccc(CCNC(=O)CNS(=O)(=O)c2ccc(F)c(Cl)c2)cc1OC	none
CCN1CCc2nc3sc(C(=O)N4CCc5ccccc5C4)c(N)c3cc2C1	none
CCN1/C(=C/C=C/C=C/c2sc3ccccc3[n+]2CC)Sc2ccccc21	none (no result: BoNT-A LC inh2, Anthrax LF prot, BoNT-F LC inh, Bead autofluor)
Cc1ccnc(NC(=O)COC(=O)C23CC4CC(CC(C4)C2)C3)n1	none
C[C@H](CO)N1C[C@H](C)[C@@H](CN(C)C(=O)Nc2cccc(F)c2)Oc2ncc(Br)cc2C1=O	none (no result: 3CLpro inhibitor, VHR inh abs)
O=C(N/N=C/c1ccc(Br)s1)c1ccco1	BoNT-F LC inh inconclusive
O=C(CN1CCN(c2ccccc2O)CC1)NC(c1ccccc1)c1ccccc1	none
Cn1cc(CC(=O)NCCCN2CCCC2)c2ccccc21	BoNT-F LC inh 35.9 | BoNT-A LC CP1 inactive | BoNT-F LC CP1 inactive | LF protease CP1 inactive
CCCOc1ccc(-c2nc(C#N)c(NCCCn3ccnc3)o2)cc1	BoNT-A LC inh2 58, BoNT-F LC inh 58, Bead autofluor inconclusive | BoNT-A LC CP1 inactive | BoNT-F LC CP1 inactive | LF protease CP1 inactive
COc1cccc(C(=O)NCCn2ccc3ccccc32)c1	none | BoNT-A LC CP1 inactive | BoNT-F LC CP1 inactive | LF protease CP1 inactive
CC(C)NC(=O)NC(=O)COc1ncnc2sccc12	none
O=S(=O)(NCc1cccnc1)c1cc(Cl)ccc1Cl	BoNT-A LC inh2 34.2, BoNT-F LC inh 37.1 | BoNT-A LC CP1 inactive | BoNT-F LC CP1 inactive | LF protease CP1 inactive
CCCCC(=O)NC(c1ccc(OC)c(OC)c1)c1c(O)ccc2ccccc12 (configuration not stated)	none
CCC(C)(C)n1nnnc1C(c1cc2ccc(OC)cc2[nH]c1=O)N1CCCCC1 (configuration not stated)	none | BoNT-A LC CP1 inactive | BoNT-F LC CP1 inactive | LF protease CP1 inactive
Cc1nn(-c2ccccc2)c2sc(C(=O)N3CCCCC3)cc12	BoNT-F LC inh 38.5 | BoNT-A LC CP1 inactive | BoNT-F LC CP1 inactive | LF protease CP1 inactive
O=C(CN1CCCCCC1)Nc1ccccc1F	none
CCOC(=O)c1[nH]c(C)c(C(=O)O)c1C	none (no result: BoNT-A LC inh2, Anthrax LF prot, BoNT-F LC inh, Bead autofluor)
O=c1cc(N2CCN(c3ccccc3)CC2)[nH]c(=O)n1Cc1ccc(F)cc1	none
Cc1ccc(C2CN(C)C3(C(=O)Nc4ccccc43)C23COc2ccccc2C3=O)cc1 (configuration not stated)	none
CCOC(=O)C1CCN(CC(=O)c2c(C)n(C)c3ccc(OC)cc23)CC1	BoNT-F LC inh 39 | BoNT-A LC CP1 inactive | BoNT-F LC CP1 inactive | LF protease CP1 inactive
COc1ccccc1NCC(=O)N1CCN(S(=O)(=O)c2ccccc2)CC1	Anthrax LF prot 32.1, Bead autofluor inconclusive (no result: 3CLpro inhibitor, VHR inh abs) | BoNT-A LC CP1 inactive | BoNT-F LC CP1 inactive | LF protease CP1 inactive
COc1cccc(NC(=O)CN(C)C(=O)CNC(=O)c2ccc(C)s2)c1	Bead autofluor inconclusive (no result: 3CLpro inhibitor, VHR inh abs)
COc1cc(CCC(=O)O)on1	BoNT-F LC inh 61.6 | BoNT-A LC CP1 inactive | BoNT-F LC CP1 inactive | LF protease CP1 inactive
CCn1c(=O)n(CC)c2cc(S(N)(=O)=O)c(C)cc21	BoNT-F LC inh 44.0 | BoNT-A LC CP1 inactive | BoNT-F LC CP1 inactive | LF protease CP1 inactive
COc1ccc(CNC(=O)CSc2nnc(NC(=O)C3CC3)s2)cc1	BoNT-F LC inh 34.9 | BoNT-A LC CP1 inactive | BoNT-F LC CP1 inactive | LF protease CP1 inactive
O=C1CNCc2[nH]c3ccccc3c2N1c1ccccc1	BoNT-A LC inh2 33.2 | BoNT-A LC CP1 inactive | BoNT-F LC CP1 inactive | LF protease CP1 inactive
COc1ccccc1C(=O)NCCn1ccc2ccccc21	BoNT-A LC inh2 95.9, Anthrax LF prot 58.6, BoNT-F LC inh 35.6 | BoNT-A LC CP1 inactive | BoNT-F LC CP1 inactive | LF protease CP1 inactive
COc1ccc(C2=NN(C(=O)CN3CCCC3)C(c3ccc(OC)cc3)C2)cc1 (configuration not stated)	Anthrax LF prot 34, BoNT-F LC inh 57 | BoNT-A LC CP1 inactive | BoNT-F LC CP1 inactive | LF protease CP1 inactive
Cc1cc(C)n(C(=O)/C(C#N)=C/N(C)C)n1	none
Cc1ccccc1C(=O)NC1CCN(CC(=O)Nc2ccc(Br)cc2)CC1	BoNT-F LC inh inconclusive
Cc1cc2ccccc2n1CCNC(=O)C1CCCC1	BoNT-A LC inh2 162.8 | BoNT-A LC CP1 inactive | BoNT-F LC CP1 inactive | LF protease CP1 inactive
COc1ccc(/C=C/CN2CCC(C(=O)NC(c3ccc(F)cc3)c3ccc4ccccc4n3)CC2)cc1 (configuration not stated)	none (no result: 3CLpro inhibitor, VHR inh abs)
